Compounds without any hit were thinned out: in the full panel of roughly 83,000, 20% have a hit.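 Plates (96-well) were seeded with cells, treated with compound at one concentration, and incubated for 48 hours before percent growth was determined.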 Unmarked numbers belong to inactive results. Activity calls are given as the source filed them. How the source made its calls: active means growth percent below 10; inactive means the rest.
test system: MDA-MB-468 breast; assay: NCI-60 one-dose screen, 48 h (100 = growth as untreated, 0 = no growth, -100 = all killed); settings: 10 µM unless noted

Row | SMILES | growth
1 | COc1cc(/C=C2\Oc3cc(OCC(=O)c4ccccc4)ccc3C2=O)cc(OC)c1OC | 97%
2 | O=C(CN1C(=O)c2ccccc2S1(=O)=O)Nc1nc(-c2cc3ccccc3oc2=O)cs1 | 100%
3 | Cc1ccc(S(=O)(=O)Nc2c(Br)cc(Br)cc2C(N)=O)cc1 | 102%
4 | O=C(C[C@@]1(O)C(=O)Nc2c(Cl)ccc(Cl)c21)c1ccc(C2CC2)cc1 | -4.24% (active)
5 | O=C1Nc2cc(Cl)ccc2/C1=C\c1c(-c2ccc(F)cc2)nc2ccccn12 | -7.93% (active)
6 | COc1ccc(CCN(CC(=O)N(CC(N)=O)C2CCC[C@@H]2OCc2ccccc2)C(=O)CN(C(=O)CN(CCc2ccc(Cl)cc2)C(=O)CN(C(=O)CN(C)Cc2ccccc2F)[C@H](C)C2CCCCC2)[C@H](C)C2CCCCC2)cc1OC (stereo not given in full) | 14.7%
7 | COc1cc2c3c(c4c5ccccc5[nH]c4c2c(OC)c1OC)C(=O)N(CCN1CCOCC1)C3=O | 65.7%
8 | C#CC(C)(O)[C@@H]1C[C@H](CC(=O)O)C1(C)C (stereo not given in full) | 114%
9 | C/C(O)=C(/C=N\C(=S)Nc1ccc(S(=O)(=O)Nc2nccs2)cc1)C(=O)Nc1ccccc1C | 82%
10 | O=C(Nc1ccc(C2=NCCCN2)cc1)c1ccc(C(=O)Nc2ccc(C3=NCCCN3)cc2)nc1 | 102%
11 | O=C1c2ccccc2Cc2cccc(Cl)c21 | 92.7%
12 | CC(=O)NC(CCC(=O)c1ccccc1)C(=O)O (stereo not given) | 93.6%
13 | CC1(C)CC(=O)c2c(ccc(C(=O)C[C@@H](N)CO)c2N)O1 | 5.3% (active)
14 | O=C(CN1CCN(c2cc3c(cc2F)c(=O)c(C(=O)O)cn3C2CC2)CC1)N/N=C/c1ccco1 | 104%
15 | N#Cc1cc(-c2nc3ccccc3s2)c(=O)n(NS(=O)(=O)c2ccccc2)c1N | 118%
16 | Fc1ccc2[nH]cc(-c3nonc3-c3c[nH]c4ccc(Br)cc34)c2c1 | 44.3%
17 | O=c1oc2ccc3ccccc3c2cc1-c1ccnc2[nH]c(=S)[nH]c(=O)c12 | 97.1%
18 | N#C/C(=C\c1cccc2cnccc12)n1nnc2cccc(F)c21 | 31.9%
19 | Nc1nc(N)c(NC(=O)CNc2ccc(C(=O)O)cc2)c(N)n1 | 98.6%
20 | Cc1ccc(-n2c(C)nn3c(=O)c4c5c(sc4nc23)CN(C)CC5)cc1 | 102%

Row | SMILES | growth
21 | CS(=O)(=O)c1cccnn1 | 74%
22 | O=c1[nH]c(=O)n(C2C[C@H](O)[C@@H](CO)O2)cc1C(F)(F)F (stereo not given in full) | 117%
23 | Cc1ccc2[nH]c3nc4cccnc4c(C)c3c2c1 | -35% (active)
24 | CCOC(=S)SCc1ccc(Cl)cc1 | 106%
25 | CCCCCCCCOc1ccc(/C=N/Nc2cc(C)nc3ccc(Cl)cc23)cc1 | -49.9% (active)
26 | O=[N+]([O-])c1ccc(NS(=O)(=O)c2cc(Cl)ccc2Cl)c2ccccc12 | 23.6%
27 | CC(C)(C)c1nn(-c2ccccc2)c2c1CC1(CN2Cc2ccc(Cl)cc2)C(=O)c2ccccc2C1=O | 88.1%
28 | O=C1C(Nc2ccc(Br)cc2)=C(I)C(=O)c2ncccc21 | -81.4% (active)
29 | C=CCN=c1sc2c(n1NC(=O)c1cc3ccc1CCc1ccc(cc1)CC3)C(=O)c1ccccc1C2=O | -30.1% (active)
30 | CC(C)c1ccc2c(c1)CC[C@H]1[C@](C)(C(=O)OCC#CCN3CCCC3)CCC[C@]21C | 52.4%
31 | Cc1cccc(Cc2cnc(NC(=O)CCc3ccc(C)o3)s2)c1 | 5% (active)
32 | CCN(C(=O)c1cc2ccccc2[nH]1)[C@H]1CCC[C@@H](NCc2ccc(OC)cc2)C1 | 80.7%
33 | Cc1ccc(C)c2c1C(O)(C#Cc1ccccc1)c1ccccc1C2(O)C#Cc1ccccc1 (stereo not given) | 58.1%
34 | Clc1cc(Cl)c2nc(-c3ccc(-c4ccc(/C=N/NC5=NCCN5)cc4)s3)cn2c1 | 103%
35 | CCCCCOc1ccc(C(=O)/C(Br)=C/C(=O)O)cc1 | 89.2%
36 | COc1ccc(C(=O)NC(=O)Nc2ccc3c(c2)NC(=O)/C3=C\c2[nH]c(C)c(CCC(=O)O)c2C)c(F)c1 | 59.7%
37 | COc1cc2c(cc1OC)C(CC1(O)CCCCC1)N(S(=O)(=O)c1ccc(C)cc1)CC2 (stereo not given) | 44.4% [100 µM]
38 | Cc1ccc(/C=C2\COc3ccc(O)cc3C2=O)cc1 | 91.4%
39 | C=C(CBr)[C@@H]1CC[C@]2(COC(C)=O)CC[C@]3(C)[C@H](CC[C@@H]4[C@@]5(C)CCCNC(C)(C)[C@@H]5CC[C@]43C)[C@@H]12 | 25.1%
40 | COc1cc(NCCCCCN=C(N)NC(N)=NC(C)C)c2ncccc2c1 | -63.5% (active)

— PubChem BioAssay (NCI)
